PubChem BioAssay (NCI)
About 83,000 compounds went through this panel and 20% of them were active in at least one assay; those are over-represented in the sample as a whole.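 Single-dose data. Exposure time 48 hours. Values below 10 considered active.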 Unmarked numbers belong to inactive results. Activity calls are given as the source filed them.

What was measured:
Assay in all cases: NCI-60 one-dose screen, 48 h (100 = growth as untreated, 0 = no growth, -100 = all killed)
Details in all cases: 10 µM unless noted
RPMI-8226 leukemia = tested on: RPMI-8226 leukemia
OVCAR-8 ovarian = tested on: OVCAR-8 ovarian
OVCAR-5 ovarian = tested on: OVCAR-5 ovarian
OVCAR-4 ovarian = tested on: OVCAR-4 ovarian
SK-OV-3 ovarian = tested on: SK-OV-3 ovarian
IGROV1 ovarian = tested on: IGROV1 ovarian
OVCAR-3 ovarian = tested on: OVCAR-3 ovarian
HS 578T breast = tested on: HS 578T breast
NCI/ADR-RES ovarian = tested on: NCI/ADR-RES ovarian
T-47D breast = tested on: T-47D breast
BT-549 breast = tested on: BT-549 breast
MDA-MB-435 melanoma = tested on: MDA-MB-435 melanoma
SW-620 colon = tested on: SW-620 colon
MCF7 breast = tested on: MCF7 breast
HCT-116 colon = tested on: HCT-116 colon
HCC-2998 colon = tested on: HCC-2998 colon
KM12 colon = tested on: KM12 colon

Row | Structure (SMILES) | growth (RPMI-8226 leukemia) | growth (OVCAR-8 ovarian) | growth (OVCAR-5 ovarian) | growth (OVCAR-4 ovarian) | growth (SK-OV-3 ovarian) | growth (IGROV1 ovarian) | growth (OVCAR-3 ovarian) | growth (HS 578T breast) | growth (NCI/ADR-RES ovarian) | growth (T-47D breast) | growth (BT-549 breast) | growth (MDA-MB-435 melanoma) | growth (SW-620 colon) | growth (MCF7 breast) | growth (HCT-116 colon) | growth (HCC-2998 colon) | growth (KM12 colon)
1 | O=C(O)c1cn(C2CC2)c2cc(N3CCN(Cc4nnc(Nc5ccccc5)o4)CC3)c(F)cc2c1=O | 106% | 108% | 94% | 101% | 108% | 95.9% | 101% | 98% | 107% | 85.4% | 98.8% | 97.6% | 106% | 97.7% | 91.6% | 103% | 96.7%
2 | CCCCc1ccc(N=Nc2ccc(OCC[N+](C)(C)C)cc2)cc1 | 17.8% | 26.8% | 76.2% | 71.8% | 74.8% | 19.2% | 30.2% | 72.3% | 104% | 88.7% | 56.4% | 88.6% | 49.6% | 85.1% | 48.7% | 25.6% | 29.9%
3 | CCOC(=O)/C(=C/c1c(-c2ccccc2)[nH]c2ccccc12)C(=O)c1ccc(Cl)cc1 | -17.2% (active) | 59.8% | 95.8% | 46.8% | 81.6% | 98.5% | 38.5% | 63.4% | 45.4% | 24.9% | 64.7% | 9.31% (active) | 45.4% | 28.4% | 14% | 67.1% | 18.6%
4 | CNCc1cccc2c1OCCOCCOCCN(CCN1CCOCC1)S(=O)(=O)c1ccc(cc1)-c1cnc(N)c(n1)C(=O)N2 | 54.8% | 62.2% | 119% | 54.8% | 17.3% | 47.9% | 49.4% | 47.5% | 108% | 101% | 22.3% | 47.3% | 43.4% | 37.8% | 35.9% | 48.2% | 37.5%
5 | O=C(/C(=C/c1ccc([N+](=O)[O-])cc1)SCc1ccc(Cl)cc1)c1ccc(F)cc1 | -25.6% (active) | 57.8% | 95.4% | 60.9% | 63.9% | 58.4% | 54% | 27.9% | 51% | 36.4% | 78.2% | 49.2% | -9.4% (active) | -11.9% (active) | -54.9% (active) | 84.5% | 23.3%
6 | CCOC(=O)c1c(C)nc2c(c1N)/C(=C/c1ccccn1)C(=O)N2Cc1ccccc1 | -25.8% (active) | -7.26% (active) | 64.1% | 47.8% | 65.9% | -10.6% (active) | -19% (active) | 33.2% | -3.17% (active) | 9.22% (active) | 15.9% | 11.2% | 1.97% (active) | 2.76% (active) | -21.8% (active) | 11.2% | 12.2%
7 | COc1cc(/C=C/C(=O)c2cccs2)ccc1OCc1ccc(Cl)nc1 | 17.5% | 80.2% | 88.9% | 101% | 105% | 76.8% | 67.9% | 104% | 69.6% | 77.1% | 91.4% | 76.7% | 58.2% | 9.24% (active) | 75.1% | 99.8% | 28.5%
8 | CO[C@@]12C=C[C@@]34CCC(=O)N3c3ccccc3[C@@H](O1)C4C2 | 94.6% | 97.7% | 101% | 109% | 107% | 99.1% | 108% | 95.3% | 97.7% | 96.2% | 105% | 104% | 101% | 97.9% | 102% | 106% | 105%
9 | CSc1cccc(NC(=O)Nc2nc3c(C)cccc3s2)c1 | 60.7% | 93.9% | 117% | 85% | 97.1% | 90.2% | 117% | 87.7% | 91.5% | 95% | 119% | 106% | 113% | 76.4% | 93% | 106% | 107%
10 | Nc1ccccc1NC(=O)c1ccc(CSc2nc(N3CCOCC3)c3cccn3n2)cc1 | -4.81% (active) | 15.9% | 29.5% | 42% | 6.2% (active) | 21.5% | 1.87% (active) | 23.1% | 3.65% (active) | -1.13% (active) | 15.3% | -21.2% (active) | 9.25% (active) | 10.3% | 6.78% (active) | 17.6% | 16.6%
11 | CC(=O)c1cnc(-c2ccccc2)nc1CBr | 37.7% | 89.3% | 96.3% | 79.7% | 105% | 89.2% | 30.1% | 89% | 92.2% | 38.5% | 70.3% | 86.4% | 39.6% | 52.2% | 28.4% | 99.8% | 95.2%
12 | COc1ccc(NC(=O)Nc2ccc(Nc3nc(C)cc(Nc4ccc(C)cc4)n3)cc2)cc1 | -45.9% (active) | -56.6% (active) | -85.7% (active) | -87.1% (active) | 69% | -70.5% (active) | -95.5% (active) | -21.6% (active) | -56.3% (active) | -60.1% (active) | 3.93% (active) | -97.5% (active) | -62% (active) | -63.8% (active) | -91.6% (active) | -74.6% (active) | -88.1% (active)
13 | C[C@H]1[C@H](C)CC[C@]2(C(=O)OCCCC[P+](c3ccccc3)(c3ccccc3)c3ccccc3)CC[C@]3(C)C(=CC[C@@H]4[C@@]5(C)CC[C@H](OC(=O)C(Cl)Cl)C(C)(C)[C@@H]5CC[C@]43C)[C@H]12 | -53.3% (active) | -36.8% (active) | -52.2% (active) | -12.1% (active) | -15.5% (active) | -51.8% (active) | -88.8% (active) | -20.1% (active) | 36.8% | -23.8% (active) | -87.1% (active) | -91.4% (active) | -71.3% (active) | -38.1% (active) | -89.2% (active) | -84.8% (active) | -85.7% (active)
14 | O=CN1N=C(c2ccc(F)cc2)CC1c1cccc(Nc2ccnc3cc(C(F)(F)F)ccc23)c1 (stereo unspecified) | 24.6% | 41.5% | 95.2% | 41% | 69.1% | 67.9% | 59.8% | 73.5% | 47.4% | 26.4% | 44.3% | 58.2% | 79.1% | 25.3% | 41.8% | 76.3% | 55.9%
15 | CCOCc1cc(C(C)(C)C)ccc1O | 106% | 95.4% | 105% | 103% | 97.8% | 107% | 115% | 99.2% | 103% | 98.6% | 104% | 102% | 93.4% | 97.6% | 91.2% | 104% | 106%
16 | O=C(NCc1ccccc1)c1ccc2c(c1)NC(=O)[C@@H]1CCCN21 | 105% | 106% | 100% | 112% | 111% | 104% | 101% | 90.7% | 98.3% | 108% | 110% | 99.6% | 96.4% | 85.4% | 105% | 88% | 84%
17 | O=c1c2ccccc2oc2ccc(OCCCCCN3CCCCCC3)cc12 | 57.3% | 75.5% | 92% | 73.1% | 93.5% | 77.2% | 87.1% | 88.8% | 77.8% | 58.8% | 78.5% | 73.8% | 77.7% | 68.2% | 58.4% | 84.6% | 68.6%
18 | COc1ccc(Cc2nc(C#N)c(N3CCN(c4ccc(F)cc4)CC3)o2)cc1 | 93.3% | 103% | 86.7% | 79.3% | 89.6% | 76.8% | 96.9% | 92.5% | 95.3% | 81.2% | 94.5% | 84.6% | 97.7% | 79.7% | 78.2% | 93.8% | 78.8%
